In publication PMC12864922, “TDP-43 directly inhibits mRNA accumulation in neurites through modulation of mRNA stability”:
The full ranking holds about 9,900 sequences; the median of “r (bound/input frequency ratio)” is about 0.7, and the highest 2% start at about 6.5. The sample holds the highest values, similar sequences and a random draw of the others, so the mix is not that of the screen.

B1: ENSMUSG00000042529.392|Kcnj12|56:60;127:179;184:189;193:197;209:219;242:247 (ssRNA)
RNA: GGGAGUUCUACAGUCCGACGAUCGCUUCGAUAUCCGCAUGCUAGAUCAGUCCGACUUGAGUCCCUGCCCUGCCCUGGUUAUGCAGGCUGUACGACGCACACACCAUCAGUCUGAGGAGUCUGGUGGUAAGUAAGCCUCUGCAGCAGACCCUGUCGGAGGCCAUGGGGGCCACACACACACACACACACACACACACACACACACACACACACACACACACACAACAACACACAGGCACACGAGGUCCCAGGCACACACAUACUGAAUGUCAGUGGCUUGGGUGCACACACGAGAGAGAGAGAGCUCUUGCGGUCGCACUAGUGUGGAAUUCUCGGGUGUCAAGG
B2: ENSMUSG00000042529.396|Kcnj12 (ssRNA)
RNA: GGGAGUUCUACAGUCCGACGAUCGCUUCGAUAUCCGCAUGCUACCUGCCCUGGUUAUGCAGGCUGUACGACGCAGUGUGCAUCAGUCUGAGGAGUCUGGUGGUAAGUAAGCCUCUGCAGCAGACCCUGUCGGAGGCCAUGGGGGCGUGUGUGUGUGUGUGUGUGUGUGUGUGUGUGUGUGUGUGUGUGUGUGUGUGUGAACAUGUGUGAGGGUGUGGAGGUCCCAGGGUGUGUGUAUGUGAAUGUCAGUGGCUUGGGUGCUGUGUGGAGAGAGAGAGAGAGAGAGAGAGAGAGAGAGAGAGAGCUCUUGCGGUCGCACUAGUGUGGAAUUCUCGGGUGUCAAGG
B3: ENSMUSG00000042529.414|Kcnj12 (ssRNA)
RNA: GGGAGUUCUACAGUCCGACGAUCGCUUCGAUAUCCGCAUGCUAGUGUGUGUGUGUGUGUGUGUGUGUGUGUGUGUGUGUGUGUGUGUGUGAACAUGUGUGAGGGUGUGGAGGUCCCAGGGUGUGUGUAUGUGAAUGUCAGUGGCUUGGGUGCUGUGUGGAGAGAGAGAGAGAGAGAGAGAGAGAGAGAGAGAGAGAGAGAGAGAGAGAGCUGCACAGGAUGAAGCAGCUGCCCUGAGCCCAUCUGGUGCUGUGCACCUGGUCCUUGUCCAGCCGAGGGCCUGGGGGCAGAAGAACACACCAUACUCUUGCGGUCGCACUAGUGUGGAAUUCUCGGGUGUCAAGG
B4: ENSMUSG00000042529.413|Kcnj12 (ssRNA)
RNA: GGGAGUUCUACAGUCCGACGAUCGCUUCGAUAUCCGCAUGCUAGUGUGUGUGUGUGUGUGUGUGUGUGUGUGUGUGUGUGUGUGUGUGUGUGUGUGAACAUGUGUGAGGGUGUGGAGGUCCCAGGGUGUGUGUAUGUGAAUGUCAGUGGCUUGGGUGCUGUGUGGAGAGAGAGAGAGAGAGAGAGAGAGAGAGAGAGAGAGAGAGAGAGAGAGAGCUGCACAGGAUGAAGCAGCUGCCCUGAGCCCAUCUGGUGCUGUGCACCUGGUCCUUGUCCAGCCGAGGGCCUGGGGGCAGAAGAACACCUCUUGCGGUCGCACUAGUGUGGAAUUCUCGGGUGUCAAGG
B5: ENSMUSG00000043670.183|Diras1 (ssRNA)
RNA: GGGAGUUCUACAGUCCGACGAUCGCUUCGAUAUCCGCAUGCUAGACAGAAUCUGAGCCUCUUUGCUGGUCAUGUGUACUCUGGAGACUGUCCCCCAUGUCUGCCCUGAGUUACGGAGCCCCUGUGGUAUCUGCGAGACUGUCCAGGAGACUUGAGUGGCUCCUGGGCCUGUGUCCCACCCAGAUGAGGGUGACUUAGAAUUCUGUGUUUAUGUGCCUGUGUGUGUGGAUGGGUGUGUGUCUGUCUUGGGAUGGGGUGUUCUUGCACCACUUUGUGUUCUUAGUGAGACCACAGUGUAAGUGGCCUCUUGCGGUCGCACUAGUGUGGAAUUCUCGGGUGUCAAGG
B6: ENSMUSG00000042529.395|Kcnj12 (ssRNA)
RNA: GGGAGUUCUACAGUCCGACGAUCGCUUCGAUAUCCGCAUGCUACCCUGCCCUGCCCUGGUUAUGCAGGCUGUACGACGCAGUGUGCAUCAGUCUGAGGAGUCUGGUGGUAAGUAAGCCUCUGCAGCAGACCCUGUCGGAGGCCAUGGGGGCGUGUGUGUGUGUGUGUGUGUGUGUGUGUGUGUGUGUGUGUGUGUGUGUGUGUGAACAUGUGUGAGGGUGUGGAGGUCCCAGGGUGUGUGUAUGUGAAUGUCAGUGGCUUGGGUGCUGUGUGGAGAGAGAGAGAGAGAGAGAGAGAGAGAGAGCUCUUGCGGUCGCACUAGUGUGGAAUUCUCGGGUGUCAAGG
B7: ENSMUSG00000042529.389|Kcnj12 (ssRNA)
RNA: GGGAGUUCUACAGUCCGACGAUCGCUUCGAUAUCCGCAUGCUAGAUGCUGGCCACAGACAUGAUCAGUCCGACUUGAGUCCCUGCCCUGCCCUGGUUAUGCAGGCUGUACGACGCAGUGUGCAUCAGUCUGAGGAGUCUGGUGGUAAGUAAGCCUCUGCAGCAGACCCUGUCGGAGGCCAUGGGGGCGUGUGUGUGUGUGUGUGUGUGUGUGUGUGUGUGUGUGUGUGUGUGUGUGUGUGAACAUGUGUGAGGGUGUGGAGGUCCCAGGGUGUGUGUAUGUGAAUGUCAGUGGCUUGGGUGCUCUCUUGCGGUCGCACUAGUGUGGAAUUCUCGGGUGUCAAGG
B8: ENSMUSG00000042529.390|Kcnj12 (ssRNA)
RNA: GGGAGUUCUACAGUCCGACGAUCGCUUCGAUAUCCGCAUGCUAGGCCACAGACAUGAUCAGUCCGACUUGAGUCCCUGCCCUGCCCUGGUUAUGCAGGCUGUACGACGCAGUGUGCAUCAGUCUGAGGAGUCUGGUGGUAAGUAAGCCUCUGCAGCAGACCCUGUCGGAGGCCAUGGGGGCGUGUGUGUGUGUGUGUGUGUGUGUGUGUGUGUGUGUGUGUGUGUGUGUGUGUGAACAUGUGUGAGGGUGUGGAGGUCCCAGGGUGUGUGUAUGUGAAUGUCAGUGGCUUGGGUGCUGUGUGGCUCUUGCGGUCGCACUAGUGUGGAAUUCUCGGGUGUCAAGG
B9: ENSMUSG00000042529.391|Kcnj12 (ssRNA)
RNA: GGGAGUUCUACAGUCCGACGAUCGCUUCGAUAUCCGCAUGCUAAGACAUGAUCAGUCCGACUUGAGUCCCUGCCCUGCCCUGGUUAUGCAGGCUGUACGACGCAGUGUGCAUCAGUCUGAGGAGUCUGGUGGUAAGUAAGCCUCUGCAGCAGACCCUGUCGGAGGCCAUGGGGGCGUGUGUGUGUGUGUGUGUGUGUGUGUGUGUGUGUGUGUGUGUGUGUGUGUGUGAACAUGUGUGAGGGUGUGGAGGUCCCAGGGUGUGUGUAUGUGAAUGUCAGUGGCUUGGGUGCUGUGUGGAGAGAGCUCUUGCGGUCGCACUAGUGUGGAAUUCUCGGGUGUCAAGG

Molecular target: TDP-43 (Homo sapiens, UniProt Q13148 1-414)
Sequence (Q13148 whole entry): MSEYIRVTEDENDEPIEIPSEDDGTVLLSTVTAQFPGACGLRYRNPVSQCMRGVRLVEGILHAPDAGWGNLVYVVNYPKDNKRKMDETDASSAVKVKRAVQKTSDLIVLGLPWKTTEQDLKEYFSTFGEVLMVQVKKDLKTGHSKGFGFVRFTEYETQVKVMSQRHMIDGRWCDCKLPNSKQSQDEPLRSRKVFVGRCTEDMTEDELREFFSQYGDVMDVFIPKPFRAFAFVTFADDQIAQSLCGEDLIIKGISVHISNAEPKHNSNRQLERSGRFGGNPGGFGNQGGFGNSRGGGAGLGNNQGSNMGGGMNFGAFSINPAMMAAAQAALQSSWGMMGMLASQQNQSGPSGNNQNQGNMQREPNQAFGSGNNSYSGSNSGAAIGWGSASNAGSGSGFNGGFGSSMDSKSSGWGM
Assay: RNA Bind-n-Seq with designed 260-mer pool; 25 mM Tris-HCl, 150 mM KCl, 3 mM MgCl2, BSA (printed 500 mg/mL), 20 units/mL SUPERase IN; pH not stated; 500 nM RNA pool, 1 h, 4 C; TDP-43 5, 50, 500 nM; high values mean tight binding
Details: protein: recombinant; tags: SBP (GST cleaved off with PreScission; pGEX-GST-SBP)
Procedure, shortened: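 In 25 mM Tris-HCl, 150 mM KCl, 3 mM MgCl2, BSA and SUPERase IN, 500 nM of an in vitro-transcribed 260-nt 3′ UTR oligo pool was incubated for 1 h at 4 °C with SBP-tagged TDP-43 (5, 50 or 500 nM) captured on streptavidin beads. RNA remaining after washes was biotin-eluted, reverse transcribed, PCR-amplified and sequenced. Binding, R, is the bound-sample abundance of each oligo, normalized to mapped reads, divided by its abundance in input. Each duplicate used a separate, independent protein batch.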

Row | Binder | binding signal
1 | B1 | 2.98 R (bound/input frequency ratio)
2 | B2 | 7.9 R (bound/input frequency ratio)
3 | B3 | 5.01 R (bound/input frequency ratio)
4 | B4 | 4.88 R (bound/input frequency ratio)
5 | B5 | 5.8 R (bound/input frequency ratio)
6 | B6 | 5.73 R (bound/input frequency ratio)
7 | B7 | 7.39 R (bound/input frequency ratio)
8 | B8 | 8.92 R (bound/input frequency ratio)
9 | B9 | 10.1 R (bound/input frequency ratio)
